Compounds with a hit are over-represented: about 7.5% of the library has one in this group of screens.
HCV inh – blocks hepatitis C virus | 340,000 tested, 3.4% active | Huh7.5.1 HCVcc-Cre infection, luciferase reporter, 44 h | Potency, µM (doses to about 41.8 µM), actives largely listed as inhibitors
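1,000 cells/well; 4 h culture; + compound; + HCVcc-Cre (~0.5 moi); 44 h; luciferase substrate, RT 15 min; read 15 sec.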
VACV Venus inh – vaccinia inhibition (Venus reporter); Vaccinia virus Venus reporter expression, fluorescence; Potency, µM (top dose mostly 36.5 µM), most hits filed as inhibitors; 330,000 tested, 0.46% active; calls by dose curve; tested in A549 cells; further: nearly all actives have a fitted effect of over 30% in size
FMDV inh – foot and mouth disease virus antiviral activity | FMDV antiviral cell-based qHTS | Potency, µM (series often up to 57.9 µM), most hits filed as inhibitors | 410,000 tested, 1.2% active | AID 1159524; calls by dose curve; tested in HEK293T cells; further: read-out not given here; nearly all actives have a fitted effect of over 45% in size
FBPA Giardia inh – blocks Giardia fructose-bisphosphate aldolase activity; Potency, µM (series often up to 59.6 µM), hits mostly inhibitors; purified Giardia FBPA; 290,000 tested, 0.71% active; AID 2451; further: nearly all actives have a fitted effect of over 55% in size
Target sequence (A8B2U2 whole entry, looked up): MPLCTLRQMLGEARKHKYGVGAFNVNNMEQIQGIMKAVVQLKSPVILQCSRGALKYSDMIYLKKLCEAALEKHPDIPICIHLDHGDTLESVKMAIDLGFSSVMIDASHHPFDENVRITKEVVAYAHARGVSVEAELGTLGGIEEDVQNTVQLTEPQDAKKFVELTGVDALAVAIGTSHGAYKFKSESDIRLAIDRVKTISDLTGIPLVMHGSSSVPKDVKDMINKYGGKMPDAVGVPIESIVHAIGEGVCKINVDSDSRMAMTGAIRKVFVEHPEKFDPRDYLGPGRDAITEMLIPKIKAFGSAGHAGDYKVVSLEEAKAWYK
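40 nM FBPA preincubated 10 min at RT with compound (up to 57.5 uM final), then substrate plus GAPDH/TPI/NAD/arsenate coupling and diaphorase/resazurin added. Fluorescence read after 20 min at RT, 525/598 nm.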
HCMV inh – inhibitors of human cytomegalovirus. HFF cells, HCMV-luciferase reporter, 72 h; hits give low values. activity change, negative = inhibition, % at 57.5 µM. 410,000 tested, 4.5% active; in the data active means activity change below about -60%; inconclusive means no clear call, values can overlap the other calls; inactive means above about -39%
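Inhibition of viral replication was scored as loss of reporter luminescence in HFFs infected with HCMV-luciferase (MOI 1 PFU/cell) for 72 h; compounds tested at 2 doses, normalized to buffer and Salinomycin controls.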
VACV mCherry inh – vaccinia inhibition (mCherry reporter); Potency, µM (top dose mostly 36.5 µM), usual class: inhibitors; AID 720579; Vaccinia virus mCherry reporter infection, fluorescence; 310,000 tested, 0.63% active; calls by dose curve; tested in A549 cells; further: nearly all actives have a fitted effect of over 35% in size
Large screens that a line does not name were inactive; ! = a repeat was not active. Unless noted, the call rests on the fitted dose curve; in most records, active means well fitted curve in the direction sought with a large enough effect; inconclusive means small, poorly fitted or top-dose-only effect, or another doubt; inactive means no such curve, though single readings can be large; an effect the other way counts as inactive or inconclusive.

O=C(NC1CCCC1)C(c1ccc(F)cc1)N(Cc1ccccc1Cl)C(=O)CCl (stereo not given)	HCV inh inconclusive, FMDV inh 28µM
COc1ccc(C(C[N+](=O)[O-])c2c(-c3ccccc3)cc3ccccn23)cc1OC (stereo not given)	FMDV inh inconclusive, HCMV inh inconclusive
CC(C)OCCCNC(=O)c1cc(S(=O)(=O)N2CCc3ccccc32)cn1C	none
COc1ccccc1C(=O)N[C@@H]1c2ccccc2C2(CCN(Cc3c(O)cccc3OC)CC2)[C@H]1O	VACV Venus inh inconclusive, FMDV inh inconclusive (no result: HCV inh, FBPA Giardia inh, HCMV inh)
COc1ccc2cc([C@@H](C#N)C3CCCC3)ccc2c1	none (no result: HCV inh, VACV Venus inh, FMDV inh, FBPA Giardia inh, VACV mCherry inh)
CC(C)(C)c1ccc(C(=O)NCc2nnc(SCC(=O)NCC3CCCO3)o2)cc1 (stereo not given)	HCMV inh inconclusive
N#CC1=C(N)C(C#N)(C#N)[C@H](c2c(F)cccc2F)[C@H]2CC3(CC=C12)OCCO3	FMDV inh inconclusive, FBPA Giardia inh inconclusive, HCMV inh -107 (no result: VACV Venus inh, VACV mCherry inh)
COc1ccccc1/C=C/C=N/NC(=O)c1cc(-c2ccc(C)o2)[nH]n1	HCV inh 10µM, HCMV inh inconclusive, VACV mCherry inh inconclusive
CCCCCCCCN1N=N[C@H]2[C@H]1[C@@H]1C[C@H]2N(C(=O)OC(C)(C)C)O1	none (no result: FBPA Giardia inh)
O=C1NC(Cc2ccc(O)cc2)c2nc3cc(Cl)ccc3c(=O)n2-c2cc3ccccc3cc21 (stereo not given)	VACV Venus inh inconclusive, FMDV inh inconclusive, HCMV inh -100, VACV mCherry inh inconclusive (no result: HCV inh, FBPA Giardia inh)
Cc1ccccc1OCc1nnc(SCC(=O)Nc2ccc3nc(SCC(=O)NC(C)(C)C)sc3c2)n1C	HCV inh inconclusive, VACV Venus inh inconclusive, FMDV inh 35µM (no result: VACV mCherry inh)
COc1cc(CNCCN2CCOCC2)ccc1OCc1ccc(Cl)cc1Cl	HCV inh inconclusive, VACV Venus inh inconclusive, HCMV inh -85, VACV mCherry inh inconclusive
CCC1CN(C(=O)N2CCC(C(=O)NCCc3ccc(OC)cc3OC)CC2)c2cc(C)ccc2O1 (stereo not given)	FMDV inh 28µM (no result: HCV inh, FBPA Giardia inh)
Cc1cc(Nc2ccc(F)cc2F)nc(-n2nc(C)cc2C)n1	HCMV inh inconclusive (no result: HCV inh, FBPA Giardia inh)
Cc1ccc(-n2ncc3c(N4CCCCC4)ncnc32)cc1Cl	FMDV inh 25µM, HCMV inh -89 (no result: HCV inh, FBPA Giardia inh)
COc1ccc(CCN(Cc2cccs2)S(=O)(=O)c2ccc(S(=O)(=O)N3CCCCCC3)cc2)cc1OC	HCV inh inconclusive
CC1CCN(c2ccc3c(c2)S(=O)(=O)c2cccc(C(=O)NC[C@@H]4CCCO4)c2C3=O)CC1	HCV inh inconclusive, HCMV inh -94 (no result: FBPA Giardia inh)
O=[N+]([O-])c1ccc(O)c(-c2nc(-c3ccccc3)c(-c3cccs3)[nH]2)c1	HCV inh 6.3µM, FMDV inh inconclusive, HCMV inh -103 (no result: VACV Venus inh, VACV mCherry inh)
COc1cc(CCC(=O)Nc2ccc(C)c(S(=O)(=O)N(C)C)c2)cc(OC)c1OC	HCV inh inconclusive, FMDV inh 28µM
O=C(Nc1ccc(N2CCCC2)cc1)c1cccc(Cl)c1Cl	HCV inh inconclusive, HCMV inh -80, VACV mCherry inh inconclusive
CCOCCSc1c(C)cnc2c1c(=O)n(C)c(=O)n2C	HCMV inh inconclusive (no result: HCV inh, FBPA Giardia inh)
COc1ccccc1-c1cc(SC)c(C#N)c(=O)o1	FMDV inh inconclusive (no result: VACV Venus inh, VACV mCherry inh)
C=CC[C@@H](CC(=O)N[C@@H](CO)Cc1ccccc1)C(=O)N[C@H](COC(=O)[C@@H](CC=C)CC(=O)OC(C)(C)C)Cc1c[nH]c2ccccc12	HCV inh inconclusive, VACV Venus inh 11µM, FMDV inh 35µM, VACV mCherry inh inconclusive (no result: FBPA Giardia inh)
COc1cc2c(cc1NC(=O)COCC(=O)O)oc1ccccc12	HCMV inh inconclusive
COC(=O)CC1C(=O)NCCN1C(=O)CSc1nnnn1-c1ccc(OC)cc1 (stereo not given)	HCMV inh inconclusive
CCOc1ccc(CCNC(=O)CCc2c(C)nc3c(c(C)nn3-c3ccc(C)c(C)c3)c2C)cc1	none (no result: HCV inh, FBPA Giardia inh)
CC(C)N(CCNC(=O)c1oc(=O)c2ccccc2c1-c1ccccc1)Cc1ccco1	none
O=C(NCCCn1ccnc1)c1cc(Cl)cc(Cl)c1	none
O=C(Nc1ccc(Cl)c(S(=O)(=O)N2CCOCC2)c1)c1ccccn1	none
CC1=NC(=O)C(N=Nc2ccccc2)N1c1ccccc1 (stereo not given)	none (no result: VACV mCherry inh)
C=CCC[C@H](Cc1ccc(F)cc1)C(=O)OC[C@@H](Cc1c[nH]c2ccccc12)NC(=O)[C@H](CC=C)CC(=O)N(CCO)Cc1ccccc1	HCV inh inconclusive, VACV Venus inh 10µM, FMDV inh 40µM, VACV mCherry inh inconclusive (no result: FBPA Giardia inh)
COc1cc2c(c(OC)c1OC)-c1ccc(SC)c(=O)cc1C(NC(=O)C(F)(F)F)CC2 (stereo not given)	VACV Venus inh inconclusive, FMDV inh inconclusive, HCMV inh -81 (no result: FBPA Giardia inh)
COc1cc(Cl)c(NS(=O)(=O)c2cc(-c3cc(C)no3)ccc2OC)c(OC)c1	none (no result: HCV inh, FBPA Giardia inh)
Cc1cccc(C)c1OCC(O)CN(Cc1ccccc1O)C1CCCCC1 (stereo not given)	HCV inh inconclusive, HCMV inh -69
CN1CCN(CC(O)COc2ccccc2)CC1 (stereo not given)	none (no result: VACV Venus inh, VACV mCherry inh)
COc1cc(NS(=O)(=O)c2ccc(-c3cc(C)no3)cc2)cc(OC)c1	VACV Venus inh inconclusive, HCMV inh -85, VACV mCherry inh inconclusive (no result: HCV inh, FBPA Giardia inh)
COCCN(C(=O)CCC(=O)Nc1nccs1)C(C(=O)NC(C)(C)C)c1ccc(F)cc1 (stereo not given)	none
O=C(NCC1CCCN(Cc2ccccc2F)C1)c1cccc(C(F)(F)F)c1 (stereo not given)	HCV inh 11µM, HCMV inh inconclusive (no result: VACV Venus inh, VACV mCherry inh)
C=CC[C@@H](CC(=O)N(CCO)Cc1ccccc1)C(=O)N[C@H](COC(=O)[C@@H](CC=C)CC(=O)OC(C)(C)C)Cc1c[nH]c2ccccc12	HCV inh 11µM, VACV Venus inh inconclusive, FMDV inh inconclusive (no result: FBPA Giardia inh)
CC(C)(C)OC(=O)NCCCC[C@H](NC(=O)c1nc[nH]c1C(=O)NC(c1ccccc1)c1ccccc1)C(=O)OC(C)(C)C	VACV Venus inh inconclusive, FMDV inh inconclusive, HCMV inh inconclusive
Cc1cc(NC(=O)CN(C)S(=O)(=O)c2ccc3c(c2)CCC(=O)N3)ccc1Br	FMDV inh 14µM, HCMV inh inconclusive (no result: HCV inh, FBPA Giardia inh)
O=C(CN1C(=O)c2ccccc2C1=O)c1ccccc1	none (no result: VACV mCherry inh)
Cc1cn([C@H]2C[C@H](O)[C@@H](CNC/C=C/c3ccccc3[N+](=O)[O-])O2)c(=O)[nH]c1=O	VACV mCherry inh inconclusive (no result: HCV inh, FBPA Giardia inh)
CCOc1ccc2c(c1)c(C(C)=O)c(C)n2-c1ccccc1	HCV inh 11µM, HCMV inh inconclusive, VACV mCherry inh inconclusive
COc1ccc(O)c(C2=Nc3ccccc3N=C(c3ccccc3)C2)c1	FMDV inh 25µM!
CC(Sc1nc(NC(C)(C)C)nc(N(C)C)n1)C(=O)Nc1ccccc1 (stereo not given)	FMDV inh inconclusive, HCMV inh -61
CCOC(=O)c1c(C)n(-c2ccc(C)cc2)c2ccc(OCC(O)CNCCCO)cc12 (stereo not given)	HCV inh inconclusive, HCMV inh -75, VACV mCherry inh inconclusive
CC(C)(C)OC(=O)C[C@@H]1C/C=C\C[C@@H](CC(=O)NCCO)C(=O)N2CCC[C@H]2COC1=O	none (no result: FBPA Giardia inh)
COc1cc2c(cc1NC(=O)COC(=O)[C@@H](NC(=O)c1ccccc1F)C(C)C)oc1ccccc12	HCV inh inconclusive
CCN1CCN(c2ccc(NC(=O)c3ccco3)cc2)CC1	none (no result: VACV Venus inh, FBPA Giardia inh, VACV mCherry inh)
Cc1ccc2nc(-c3ccc(NC(=O)CSc4ccccc4)cc3)[nH]c2c1	HCV inh 11µM, HCMV inh inconclusive (no result: FMDV inh)
COc1ccc2nc(C)cc(Nc3ccc(Cl)c(Cl)c3)c2c1	FMDV inh inconclusive, HCMV inh -106, VACV mCherry inh inconclusive (no result: HCV inh, FBPA Giardia inh)

Assay outcomes from PubChem BioAssay.
